Assay outcomes (PubChem)
Rows were chosen to be rich in hits. Some 14% of all compounds tested hit in one or more screens of this group.
Sm TGR inh: inhibitors of Schistosoma mansoni thioredoxin glutathione reductase; Q962Y6; purified TGR, DTNB reduction, TNB absorbance 405 nm; Potency, µM (top dose mostly 114 µM), without a hit: at the top dose activity change, negative = inhibition, hits mostly inhibitors; 360,000 tested, 3% active; also: potency is read from the fitted curve at half-maximal effect; nearly all actives have a fitted effect of over 60% in size
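Kinetic colorimetric format: TGR-catalysed, NADPH-driven DTNB reduction monitored via TNB absorbance. Enzyme dispensed at 20 nM; compound exposure 15 min at room temperature before reaction start.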
Pf growth 96h: inhibits malaria parasite growth, 96 h | P. falciparum luciferase reporter growth, 96 h | Potency, µM (highest dose often 28.7 µM), without a hit: top-dose activity change, negative = inhibition, hits mostly inhibitors | 320,000 tested, 6.9% active | AID 504834; also: potency is read from the fitted curve at half-maximal effect
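Plates of compound plus infected erythrocytes (2% hematocrit, 0.05% parasitemia final) incubate 96 hours, 37 C, 5% CO2. Detection reagent added; reduced luminescence from the parasites' luciferase reporter flags inhibition.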
HCMV inh: inhibitors of human cytomegalovirus. HFF cells, HCMV-luciferase reporter, 72 h; hits give low values. activity change, negative = inhibition, % at 57.5 µM. 410,000 tested, 4.5% active. AID 1259415; in the data active = activity change below about -60%; inconclusive = no clear call, values can overlap the other calls; inactive = above about -39%
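After 16 h attachment at 37C, HFF cells received test compound and HCMV-luciferase (1 PFU/cell); reporter luminescence read 72 h later, data normalized against buffer-only and known inhibitor Salinomycin.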
Pf growth 48h: inhibits P. falciparum growth in the first generation, 48 h | P. falciparum luciferase growth in erythrocytes, 48 h | Potency, µM (top dose mostly 28.7 µM), inactives show at the top dose activity change, negative = inhibition, usual class: inhibitors | 310,000 tested, 5.9% active | AID 504832; also: potency is read from the fitted curve at half-maximal effect
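Compounds are pin-transferred into medium, infected erythrocytes (2% hematocrit, 0.1% parasitemia final) are added, and plates sit one parasite generation at 37 C in 5% CO2. Detection reagent is then added and luminescence measured.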
FBPA Giardia inh: inhibitors of Giardia lamblia fructose-1,6-bisphosphate aldolase. purified Giardia FBPA. Potency, µM (doses to about 59.6 µM), for the others: at the top dose activity, negative = inhibition, actives largely listed as inhibitors. 290,000 tested, 0.71% active. AID 2451; also: potency is read from the fitted curve at half-maximal effect; nearly all actives have a fitted effect of over 55% in size
Target sequence (A8B2U2 whole entry, looked up): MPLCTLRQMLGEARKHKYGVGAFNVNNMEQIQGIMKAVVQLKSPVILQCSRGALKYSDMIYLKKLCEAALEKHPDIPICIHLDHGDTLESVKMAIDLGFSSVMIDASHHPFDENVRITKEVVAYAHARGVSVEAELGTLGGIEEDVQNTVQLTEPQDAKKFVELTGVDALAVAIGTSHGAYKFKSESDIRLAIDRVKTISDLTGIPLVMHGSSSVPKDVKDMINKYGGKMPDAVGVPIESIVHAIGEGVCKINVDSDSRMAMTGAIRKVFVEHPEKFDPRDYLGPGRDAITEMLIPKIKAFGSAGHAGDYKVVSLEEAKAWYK
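40 nM FBPA preincubated 10 min at RT with compound (up to 57.5 uM final), then substrate plus GAPDH/TPI/NAD/arsenate coupling and diaphorase/resazurin added. Fluorescence read after 20 min at RT, 525/598 nm.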
Active calls of the source: *; ? = inconclusive; . = not tested or not shown; [ ] = remark or other dose. Unless noted, calls follow the shape of the dose curve; as a rule, active = well fitted curve in the direction sought with a large enough effect; inconclusive = small, poorly fitted or top-dose-only effect, or another doubt; inactive = no such curve, though single readings can be large; an effect the other way counts as inactive or inconclusive. % is scaled to controls: 0 for no effect and ±100 for the full control effect.

SMILES	Sm TGR inh	Pf growth 96h	HCMV inh	Pf growth 48h	FBPA Giardia inh
COc1cccc(NC(=O)c2ccc(NS(=O)(=O)c3cccs3)cc2)c1	5%	0%	-24	10%	.
O=C(O)CCC1C(=O)NC(=O)CC1c1ccccc1 (centres undefined)	.	.	-15	.	.
O=C(N/N=C/c1ccc(O)c(O)c1)N/N=C/c1ccc(O)c(O)c1	?	-3%	20	?	-24%
Cc1cccc(NC(=O)Nc2ccc(Oc3c(F)c(F)c(F)c(F)c3F)cc2)c1	-22%	7.4µM*	8	?	10%
COc1ccc([C@H]2CC(=O)C=C(c3cc(C=O)ccc3OC)C2)cc1	-18%	-8%	95	?	.
c1ccc(COC2CCCN(Cc3nc(-c4cnccn4)no3)C2)nc1 (centres undefined)	?	-3%	-3	?	-21%
Cc1ccc(-n2sc3ccccc3c2=O)cc1	?	-19%	-32	4.1µM*	?
CN(C)c1cc2c3ccccc3n(C)c2cc1N	.	.	51	.	.
CNC(=S)N(C)[C@H]1c2c(ccc3ccccc23)OC[C@H]1CO	0%	-10%	-60*	87%	-6%
CC(=O)N1c2ccccc2C(C)(c2ccccc2)CC1(C)C (centres undefined)	1%	.	.	9.3µM*	0%
CNc1c(NC(=O)c2ccc(OC)c(OC)c2)c(=O)oc2ccccc12	7%	.	18	.	.
CC(C)[C@@H]1O[C@H](CCc2ccccc2)CC2=C1C(=O)OC(C)(C)O2	.	.	24	.	.
Cc1ccc(C(=O)Nc2ncc(Cc3ccc(F)cc3)s2)o1	2%	?	-6	17%	-4%
C=C1C(=O)O[C@@H]2C[C@@H](C)[C@@H]3C=CC(=O)[C@@]3(C)[C@@H](OC(=O)CC(=O)O[C@H]3[C@@H]4C(=C)C(=O)O[C@@H]4C[C@@H](C)[C@@H]4C=CC(=O)[C@]43C)[C@H]12	1.1µM*	1.3µM*	-98*	1µM*	0%
COc1ccc(NC(=O)CN(C)C(=O)CCc2c[nH]c3ccccc23)cc1	5%	18%	-22	0%	-6%
Cc1ccc(S(=O)(=O)N(C)c2ccc(OC(C)C(=O)N3CCCC3)cc2)cc1C (centres undefined)	1%	?	-5	12µM*	.
Cn1cc(C(=O)NCC2COc3ccccc3O2)c(=O)c2cc(S(=O)(=O)N3CCCCC3)ccc21 (centres undefined)	3%	.	-28	12µM*	-4%
CC1(c2ccccc2)CC(C)(C)N(C(N)=O)c2ccccc21 (centres undefined)	4%	?	-6	-17%	-15%
CC(C)c1ccc(/C=N/NC(=O)C(=O)NCCCN2CCOCC2)cc1	8%	24%	-62*	1%	4%
COc1ccccc1NC(=S)NCC1CCCO1 (centres undefined)	-22%	?	24	1%	-1%
O=c1[nH]c2ccccc2n1C1CCN(CCCC(c2ccc(F)cc2)c2ccc(F)cc2)CC1	13%	2.6µM*	?	?	-2%
C[C@]12CCCCCC3=CC(=O)C=C[C@@]31OC(=O)CC2	.	.	6	.	.
COC(=O)[C@H](Cc1ccccc1)N1CC(N2CCCC2)CS1(=O)=O (some centres undefined)	.	.	-17	.	.
O=C(COc1ccc(S(=O)(=O)N2CCCCC2)cc1)N1CCCCCC1	2%	13µM*	-12	?	11%
COc1ccc(OC)c(CNS(=O)(=O)c2c(C(=O)N3CCC(C)CC3)c(C)n(C)c2C)c1	0%	.	?	.	.
O=C(NCCCN1CCOCC1)C(=O)N/N=C/c1c2ccccc2cc2ccccc12	2%	?	-93*	-9%	-7%
Cc1nn(C(C)C(=O)NC2CCCCCC2)c(=O)c2nn(-c3ccccc3)c(C)c12 (centres undefined)	-5%	12µM*	-11	-11%	.
